Several values for one entry are separate records, joined by “and”; a condition that tells them apart may be missing. Equal values may be shown once. Results filed as inconclusive are left out. Activity calls are given as the source filed them. Unless noted, how the calls were made is not given here. Peptide text beside a SMILES is read from it.
Columns and labels:
[1] = compounds altering viability of human ES cells (AID 493140); conditions: human embryonic stem cell survival screen; stronger effect = higher value;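 further: cells exposed to compounds for four days before counting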
[2] = compounds altering Cy5-DNA-NS3h complex signal – biochemical, LOPAC1280, artefact control for HCV NS3 helicase inhibitor project (AID 687037); conditions: Cy5-DNA-NS3h complex fluorescence interference counterscreen
[3] = viability loss in pontine glioma line – cell-based, SU-DIPG-XIII, MIPE5.0, CellTiter-Glo, qHTS, dose response (AID 1347064; cut-off not given, nearly all actives have AC50 up to about 23 µM;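 on AC50: cells exposed to compound for 48 hours before the viability read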); conditions: CellTiter-Glo ATP luminescence
[4] = viability loss in pontine glioma line – cell-based, SU-DIPG-XXV, MIPE5.0, CellTiter-Glo, qHTS, dose response (AID 1347065; cut-off not given, nearly all actives have AC50 up to about 26 µM;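 further: cells exposed to compound for 48 hours before ATP readout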); conditions: CellTiter-Glo ATP luminescence
[5] = growth inhibition of DIPG cells – cell-based, MIPE4.0 library, CellTiter-Glo luminescence, qHTS (AID 1347066; cut-off not given, nearly all actives have AC50 up to about 30 µM;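 further: cells exposed to compound for 48 hours before readout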); conditions: SU-DIPG-VI viability, CellTiter-Glo ATP luminescence
[6] = compounds altering HSF1 focus formation in cells – imaging, Selleck Cancer Library (AID 1347162; in the data active means plate-normalised HSF1 focus index below about 0.46); conditions: human cells, HSF1 nuclear foci imaging, at 10 µM; SSMD: measured here: HSF1 foci SSMD mean; cell count: measured here: cell number; plate-normalised HSF1 focus index: stronger effect = lower value
[7] = biological target: ATP-dependent translocase ABCB1 (Homo sapiens) (UniProt P08183); experiment: P-glycoprotein substrate transport blockade – cell-based (AID 377; in the data active means fluorescence slope change above about 50%); conditions: MDR1-expressing cells, fluorescent substrate accumulation slope; stronger effect = higher value; concentration not given here
[8] = viability loss in pontine glioma line – cell-based, SU-DIPG-XVII, MIPE5.0, CellTiter-Glo, qHTS, dose response (AID 1347060; cut-off not given, nearly all actives have AC50 up to about 26 µM;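 on AC50: cells exposed to compound for 48 hours before viability readout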); conditions: CellTiter-Glo ATP luminescence
[9] = viability loss in pontine glioma line – cell-based, SU-DIPG-XIII, MIPE4.0, CellTiter-Glo, qHTS, dose response (AID 1347061; cut-off not given, nearly all actives have AC50 up to about 37 µM;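 further: cells exposed to compound for 48 hours before readout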); conditions: CellTiter-Glo ATP luminescence
[10] = viability loss in pontine glioma line – cell-based, JHH-DIPG-1, MIPE4.0, CellTiter-Glo, qHTS, dose response (AID 1347062; cut-off not given, nearly all actives have AC50 up to about 27 µM;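 on AC50: cells exposed to compound for two days before readout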); conditions: JHH-DIPG-1 viability, CellTiter-Glo ATP luminescence
[11] = viability loss in pontine glioma line – cell-based, SU-DIPG-IV, MIPE4.0, CellTiter-Glo, qHTS, dose response (AID 1347063; cut-off not given, nearly all actives have AC50 up to about 30 µM;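 further: compound exposure lasted 48 hours before the viability readout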); conditions: CellTiter-Glo ATP luminescence
[12] = growth inhibition of DIPG cells – cell-based, MIPE5.0 library, qHTS (AID 1347068; cut-off not given, nearly all actives have IC50 up to about 30 µM;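 on IC50: cells exposed to compound for 48 hours before viability readout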); conditions: SU-DIPG-XXV viability
[13] = JHH-DIPG-1 glioma cell viability, MIPE5.0 library, CellTiter-Glo luminescence, qHTS (AID 1347067; cut-off not given, nearly all actives have AC50 up to about 26 µM;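 further: cells exposed to compound for 48 hours before readout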); conditions: JHH-DIPG-1 glioma viability, CellTiter-Glo ATP luminescence

ATP-dependent translocase ABCB1 (Homo sapiens), sequence (P08183 whole entry, looked up): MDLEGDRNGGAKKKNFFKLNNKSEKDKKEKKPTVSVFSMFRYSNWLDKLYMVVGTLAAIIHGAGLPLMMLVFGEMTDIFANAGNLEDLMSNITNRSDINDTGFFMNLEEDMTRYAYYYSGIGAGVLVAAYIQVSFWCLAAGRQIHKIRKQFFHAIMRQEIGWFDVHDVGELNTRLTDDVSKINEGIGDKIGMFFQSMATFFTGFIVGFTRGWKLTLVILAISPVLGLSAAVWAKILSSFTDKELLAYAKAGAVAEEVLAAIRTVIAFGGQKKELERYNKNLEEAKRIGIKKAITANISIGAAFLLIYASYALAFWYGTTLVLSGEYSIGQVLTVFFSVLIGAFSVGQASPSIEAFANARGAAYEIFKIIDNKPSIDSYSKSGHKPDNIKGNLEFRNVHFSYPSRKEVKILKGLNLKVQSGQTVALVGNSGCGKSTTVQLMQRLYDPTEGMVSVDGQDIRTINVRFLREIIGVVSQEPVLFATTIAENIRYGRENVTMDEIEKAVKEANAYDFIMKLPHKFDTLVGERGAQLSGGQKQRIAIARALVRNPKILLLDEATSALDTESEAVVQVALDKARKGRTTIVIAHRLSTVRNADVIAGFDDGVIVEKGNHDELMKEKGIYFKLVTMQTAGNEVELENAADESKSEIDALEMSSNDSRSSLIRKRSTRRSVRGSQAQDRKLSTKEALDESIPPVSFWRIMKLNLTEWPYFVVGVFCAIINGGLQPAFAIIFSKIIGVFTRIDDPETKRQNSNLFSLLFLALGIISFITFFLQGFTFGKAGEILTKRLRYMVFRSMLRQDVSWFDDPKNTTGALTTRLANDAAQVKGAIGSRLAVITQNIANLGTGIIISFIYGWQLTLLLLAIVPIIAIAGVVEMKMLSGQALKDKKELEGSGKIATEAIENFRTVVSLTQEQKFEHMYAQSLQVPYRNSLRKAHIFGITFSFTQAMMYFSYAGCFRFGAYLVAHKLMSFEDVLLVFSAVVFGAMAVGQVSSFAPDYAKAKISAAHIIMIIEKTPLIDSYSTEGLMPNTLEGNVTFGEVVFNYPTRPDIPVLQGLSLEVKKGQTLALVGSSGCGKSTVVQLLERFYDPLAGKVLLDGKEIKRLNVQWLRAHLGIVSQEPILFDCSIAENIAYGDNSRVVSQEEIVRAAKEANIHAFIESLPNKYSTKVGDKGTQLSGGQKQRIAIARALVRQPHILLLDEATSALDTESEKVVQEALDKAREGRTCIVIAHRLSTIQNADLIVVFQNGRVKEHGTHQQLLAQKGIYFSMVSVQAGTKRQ

C[C@]12CC[C@@H]3c4ccc(O)cc4CC[C@H]3[C@@H]1CC[C@@H]2O
inactive: survival [1] 11.2 | fluorescence ratio (interference) [2] 1 | outcome [3] | outcome [4] | outcome [5] | plate-normalised HSF1 focus index [6] 1.15
2.53: SSMD [6]
7010: cell count [6]

Cc1ccc(N(CC2=NCCN2)c2cccc(O)c2)cc1
active: fluorescence slope change [7] 72.4%
inactive: survival [1] 15.2 | fluorescence ratio (interference) [2] 0.9 | outcome [8] | outcome [9] | outcome [10] | outcome [3] | outcome [4] | outcome [5]

CCCCCCCCCCCC1=C(O)C(=O)C=C(O)C1=O
inactive: outcome [9] | outcome [12]
active: AC50 [11] 0.0526 µM

CN1C[C@H](C(=O)N[C@]2(C)O[C@@]3(O)[C@@H]4CCCN4C(=O)[C@H](Cc4ccccc4)N3C2=O)C[C@@H]2c3cccc4[nH]cc(c34)C[C@H]21
active: fluorescence slope change [7] 122%
inactive: survival [1] 19.1 | fluorescence ratio (interference) [2] 1

O=c1cc(-c2ccc(O)cc2)oc2cc(O)cc(O)c12
active: AC50 [8] 16.6 µM | AC50 [10] 2.35 µM | AC50 [11] 2.96 µM | AC50 [3] 16.6 µM
inactive: survival [1] 17.8 | fluorescence ratio (interference) [2] 1

O=C(O)c1cccnc1C(=O)O
inactive: fluorescence ratio (interference) [2] 1

COc1c(C)c2c(c(O)c1C/C=C(\C)CCC(=O)O)C(=O)OC2
-0.56: SSMD [6]
inactive: survival [1] 0.167 | outcome [5] | plate-normalised HSF1 focus index [6] 0.964
active: AC50 [8] 0.742 µM
7660: cell count [6]

CC/C(=C(\c1ccccc1)c1ccc(OCCN(C)C)cc1)c1ccccc1
active: fluorescence slope change [7] 142% | AC50 [8] 17.1 µM | AC50 [11] 26.4 µM | AC50 [3] 13.5 µM | AC50 [4] 19.1 µM | AC50 [5] 23.5 µM | AC50 [13] 21.5 µM | IC50 [12] 17.1 µM
3320: cell count [6]
inactive: survival [1] 6.5 | fluorescence ratio (interference) [2] 1 and 0.9 | plate-normalised HSF1 focus index [6] 0.591
-8.19: SSMD [6]

COc1cc(CNC(=O)CCCC/C=C/C(C)C)ccc1O
inactive: survival [1] 2.67 | outcome [8] | outcome [9] | outcome [10] | outcome [11] | outcome [5] | outcome [13] | outcome [12]

NCCc1cnc[nH]1
inactive: fluorescence ratio (interference) [2] 1 | outcome [8] | outcome [9] | outcome [10] | outcome [3] | outcome [4] | outcome [5] | outcome [13] | outcome [12]

O=c1cc(-c2ccccc2)oc2cc(O)c(O)c(O)c12
inactive: outcome [9] | outcome [11]

CCCCOc1cc(CC2CNC(=O)N2)ccc1OC (stereo not drawn)
inactive: fluorescence ratio (interference) [2] 1

OCc1ccccc1O[C@@H]1O[C@H](CO)[C@@H](O)[C@H](O)[C@H]1O
inactive: outcome [8] | outcome [9] | outcome [10] | outcome [11] | outcome [3] | outcome [5] | outcome [13] | outcome [12]

C1CCc2nnnn2CC1
active: fluorescence slope change [7] 136%
inactive: survival [1] 27.4 | fluorescence ratio (interference) [2] 1

O=C1C[C@@H](c2ccc(O)cc2)Oc2cc(O)cc(O)c21
inactive: outcome [8] | outcome [9] | outcome [10] | outcome [11] | outcome [4] | outcome [5] | outcome [13] | outcome [12]

COc1ccc2cc1Oc1ccc(cc1)C[C@H]1c3cc(c(OC)cc3CCN1C)Oc1c(OC)c(OC)cc3c1[C@H](C2)N(C)CC3
inactive: survival [1] 1.58

CN1C2CCC1CC(OC(=O)C(CO)c1ccccc1)C2 (stereo not drawn)
inactive: survival [1] 7.25 | fluorescence ratio (interference) [2] 0.9 and 1.1 | outcome [9] | outcome [10] | outcome [3] | outcome [4] | outcome [5] | outcome [12]

CCCc1nn(C)c2c(=O)[nH]c(-c3cc(S(=O)(=O)N4CCN(C)CC4)ccc3OCC)nc12
inactive: outcome [8] | outcome [10] | outcome [11] | outcome [3] | outcome [13] | outcome [12]

O=C(/C=C/c1ccc(O)c(O)c1)OCCc1ccccc1
inactive: fluorescence ratio (interference) [2] 1

CC(=O)N[C@@H](CC(=O)O)C(=O)N[C@@H](CCC(=O)O)C(=O)O (Ac-Asp-Glu-OH)
inactive: survival [1] 16.7

COc1cc2c(cc1OC)[C@@H]1C(=O)c3ccc4c(c3O[C@@H]1CO2)C=CC(C)(C)O4
inactive: outcome [12]
active: AC50 [9] 23.5 µM | AC50 [13] 18.6 µM
